Screening results: PubChem BioAssay, University of Kansas High Throughput Screening Laboratory
Pf apPOL inh: Pf-apPOL DNA polymerase inhibition; inhibition, % at 10 µM; Recombinant Pf-apPOL, molecular beacon fluorescence, 1.5 h; 210,000 compounds, 0.25% hits
mHTT-CaM PPI inh: mHTT-calmodulin interaction abrogation. AID 1671202. AlphaScreen His-mHTT/GST-CaM binding, luminescence. inhibition, % at 15 µM. P42858. 190,000 compounds, 3.6% hits
A number is an active result; - = inactive; . = not tested or not shown; + = active, no number. This is a sample that favours compounds with a hit; in the whole collection about 3.6% have one here. Cut-off read from the data, not from the text of the source: active = inhibition above about 50%; inactive = the rest.

SMILES	Pf apPOL inh	mHTT-CaM PPI inh
Cc1ccc(N=Cc2cc(Br)cc(Cl)c2O)c(O)c1	-	-
O=S(=O)(c1ccc(-c2csc(=Nc3ccccc3)n2CCCO)cc1)N1CCCCC1	-	51.0
Cc1cccc(OCC2CN(C(=O)NCc3ccccc3)CCO2)c1 (centres undefined)	-	-
CCOC(=O)N1CCc2nn(CC(=O)Nc3ccccc3Cl)c(=O)cc2C1	-	-
COc1ccc(/C=C2/N=C(c3ccc([N+](=O)[O-])cc3)OC2=O)c(OC)c1OC	-	-
Clc1ccc2c(c1)Nc1ccccc1S2	.	-
Cc1c(Cl)cccc1NS(=O)(=O)c1cc2c(s1)CCN(C(=O)C1CCC1)C2	-	51
Cc1ccc(S(=O)(=O)N=C(Nc2ccccn2)c2ccccc2)cc1	-	-
CCCC(=O)N1CCc2nc(-c3ccc(F)cc3)ncc2C1	-	-
CCCN1CCN(c2ncc3c(n2)CCN(Cc2ccc(OC)c(OC)c2)C3)CC1	-	-
O=C(Nc1ccccc1F)Nc1nnc2ccccn12	-	-
Cc1cc2oc(=O)c3c(c2c2occ(-c4ccccc4)c12)CCC3	-	-
CNC(=O)N1CCc2ccc(C(=O)N3CCCC3)cc21	-	-
O=C(CN1C(=O)/C(=C/c2ccccc2F)Sc2ccccc21)NC1CCCCC1	-	-
COc1ccc(C2C(C#N)=C(N)Oc3cccc(O)c32)cc1 (centres undefined)	-	-
O=C(Cc1ccccc1F)N1CCC(COc2ccccc2C(=O)N2CCCCC2)CC1	70.6	-
CC1=C(C)CC2C(=O)C3=C(C(=O)C2C1)C1c2ccccc2C3c2ccccc21 (centres undefined)	-	61
c1ccc(-n2ncc3c2CCc2c-3[nH]c3ccccc23)cc1	-	-
COc1ncc(C(=O)N2CCN(c3cccc(Cl)c3)CC2)cn1	-	-
O=C(CN1c2ccccc2Sc2ccccc21)NN=Cc1ccco1	61.8	.
COc1ccc(C2CC(c3ccccc3OC)n3nc(N)nc3N2)cc1 (centres undefined)	-	-
C=CCNC(=O)c1csc(-c2ccc(OC)cc2Cl)n1	-	-
O=C(Sc1cccc2cccnc12)c1ccc([N+](=O)[O-])cc1	-	100.0
CCOC(=O)N1CCN(C(c2ccc(SC)cc2)c2c(O)cc(C)n(CC)c2=O)CC1 (centres undefined)	-	69
Cn1c(=O)c2c(-c3ccccc3)n(-c3ccccc3)cc2n(C)c1=O	-	-
SMILES	Pf apPOL inh	mHTT-CaM PPI inh
Cc1ccc(C)c(N2CCN(C(=O)c3cccc(-c4nccnc4N(C)C)c3)CC2)c1	-	-
CC(C)(C)n1nc2c(c1-n1cccc1)CN(C(=O)c1ccc(=O)[nH]c1)C2	-	-
Cc1[nH]c2ccccc2c1C(c1ccncc1)N1CCC(C)CC1 (centres undefined)	-	-
CCOc1ccc(C(=O)N2CCC(n3c(-c4ccc(OC)cc4)nc4cccnc43)C2)cc1 (centres undefined)	-	-
CCCSc1nnc(NC(=O)c2ccc(-n3cnnn3)cc2)s1	-	-
CN1c2cc(F)ccc2C(=O)NC12CCN(C(=O)Nc1ccc3c(c1)OCO3)CC2	-	-
O=C(CSc1nnc2ccc(-c3cccs3)nn12)Nc1ccc2c(c1)OCO2	-	-
COc1ccc(OCC(=O)N2CCC3(CC2)Nc2cc(C)ccc2-n2cccc23)cc1	-	54.3
CCN1c2cc(C)ccc2-n2cccc2C12CCN(C(=O)NCc1ccc(F)cc1)CC2	-	93
CN1CC2c3ccccc3OC(c3ccc4c(c3)OCO4)C2([N+](=O)[O-])O1 (centres undefined)	.	96
Cn1nc(C(=O)NCc2ccc3c(c2)OCO3)c2c1CCN(C(=O)C1CCCCC1)C2	-	72
CCOC(=O)CCC(=O)Nc1nnc(COc2ccccc2)o1	-	-
COc1cccc(C2N(c3ccc(Cl)c(Cl)c3)C(=O)C3CCCN32)c1 (centres undefined)	-	98.7
CC1(C)C(C=C(Cl)Cl)C1C(=O)Nc1ccccc1[N+](=O)[O-] (centres undefined)	-	56
COc1ccc(/C=C2\SC(=O)N(CN3CCCCCC3)C2=O)cc1OC	-	-
O=C(O)c1ccc(N=Cc2cc(Br)ccc2O)cc1	-	-
O=c1[nH]c2ccccc2n1CCCSc1cccs1	-	-
COc1ccc(NC(=O)Cc2cn(C)c3ccccc23)cc1Cl	-	-
c1ccc2c(c1)nnn2C12CC3CC(CC(C3)C1)C2	-	-
O=C(CC(=O)Nc1ccccc1)Nc1ccccc1	-	-
O=C(Nc1ccc(F)c(Cl)c1)N1CCn2cccc2C1Cc1ccccc1 (centres undefined)	-	100.0
Cc1ccccc1C1C(C#N)=C(SCc2ccccc2)NC(=O)C1C#N (centres undefined)	-	-
CCCN(Cc1ccsc1)C(=O)Nc1ccccc1	-	-
COCOCCn1cc(CN2CCS(=O)(=O)N(Cc3ccc(-c4ccc(Cl)c(Cl)c4)cc3)C(C)C2=O)nn1 (centres undefined)	-	99
Clc1ccc(C2CC(c3cccc(Br)c3)Nc3ncnn32)cc1 (centres undefined)	-	53.0
CCc1ccc(NC(=O)N2CCC(n3cnc4ccc(Cl)cc4c3=O)CC2)cc1	-	-
COc1ccc(C)cc1NC(=O)c1cc(S(=O)(=O)NCCc2ccccc2)ccc1F	-	64
Cc1cc(Cl)ccc1OCC(O)CNC(C)c1ccccc1 (centres undefined)	-	58
